In PubChem BioAssay (EPA / NIEHS) one finds outcome and AC50 data, which are given here for 40 compounds.

Each structure is given as a SMILES string. Several values for one entry are separate records, joined by “and”; a condition that tells them apart may be missing. Identical values can stand only once. Results filed as inconclusive are left out. Activity calls are given as the source filed them. The calls were made as follows: active = hit-call score of the fitted dose curve at least 0.9, where 1 is the maximum; inconclusive = response in the unintended direction; inactive = score below 0.9.

Broadly, the AC50 is the concentration at which the activity in the assay is half-maximal.

Chain of Peroxisome proliferator-activated receptor gamma (Homo sapiens) (P37231 whole entry, looked up): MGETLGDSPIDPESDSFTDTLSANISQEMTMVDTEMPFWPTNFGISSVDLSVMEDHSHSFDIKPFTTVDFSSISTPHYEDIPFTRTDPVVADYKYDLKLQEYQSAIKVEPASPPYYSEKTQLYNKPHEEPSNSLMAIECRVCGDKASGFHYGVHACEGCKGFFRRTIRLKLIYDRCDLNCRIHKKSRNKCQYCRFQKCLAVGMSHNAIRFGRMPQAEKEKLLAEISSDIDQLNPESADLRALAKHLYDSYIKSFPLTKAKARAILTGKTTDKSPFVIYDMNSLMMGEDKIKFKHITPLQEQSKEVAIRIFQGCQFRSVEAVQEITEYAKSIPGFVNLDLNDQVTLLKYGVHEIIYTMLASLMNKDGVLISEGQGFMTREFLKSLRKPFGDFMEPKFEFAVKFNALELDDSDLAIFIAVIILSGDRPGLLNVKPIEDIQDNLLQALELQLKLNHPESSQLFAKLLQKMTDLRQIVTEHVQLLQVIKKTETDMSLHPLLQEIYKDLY

In the test the target is Peroxisome proliferator-activated receptor gamma (Homo sapiens) (UniProt P37231). The test is described as follows: ATG_PPARg_TRANS: Attagene TRANS-FACTORIAL HepG2 Assay for human Peroxisome Proliferator-activated Receptor-gamma (PPARg) (AID 2283007). As for the experimental part:
ATG_TRANS is a cell-based, multiplexed-readout assay that uses HepG2, a human liver cell line, with measurements taken at 24 hours after chemical dosing in a 24-well plate.ATG_PPARg_TRANS is one of 30 assay component(s) measured or calculated from the ATG_TRANS assay. It is designed to make measurements of mRNA induction, a form of inducible reporter, as detected with fluorescence intensity signals by Reverse transcription polymerase chain reaction (RT-PCR) and Capillary electrophoresis technology.Data from the assay component ATG_PPARg_TRANS was analyzed into 1 assay endpoint. This assay endpoint, ATG_PPARg_TRANS, was analyzed in the positive analysis fitting direction relative to DMSO as the negative control and baseline of activity. Using a type of inducible reporter, measures of mRNA for gain-of-signal activity can be used to understand the reporter gene at the transcription factor-level as they relate to the gene PPARG. Furthermore, this assay endpoint can be referred to as a primary readout, because this assay has produced multiple assay endpoints where this one serves a reporter gene function. To generalize the intended target to other relatable targets, this assay endpoint is annotated to the nuclear receptor intended target family, where the subfamily is non-steroidal.
Human liver HepG2 cells are transiently transfected with multiple reporter transcription units (MRTUs) in 6-well plates using FuGene 6 reagent (Roche; 3 ml FuGene/1 mg DNA). The MRTU constructs are regulated by a cis-regulating element (promoter). […] A major difference between the CIS and TRANS system is that in CIS activities of endogenous TFs are measured, whereas the TRANS assay evaluates changes in activities of exogenous, chimeric NR-Gal4 proteins. […] At the end of 24 hour incubation, total RNA was isolated using TriZol reagent (Invitrogen). The isolated RNA is then reverse-transcribed using oligo(dT) primer and Mo-MLV reverse transcriptase (Invitrogen) with DNAse I (Ambion) treatment for 30 min. The one-tenth of the produced cDNA was amplified by PCR using Taq DNA polymerase (Invitrogen) and two reporter sequence-specific primers. The PCR products were fluorescently labeled by primer extension with 6-arboxyfluorescein (6-FAM) 5'-labeled reporter sequence-specific primer (2 min at 95 C, 20 s at 68 C and 10 min at 72 C) and these products were digested with 5U of HpaI (New England Biolabs) for 2h at 37 C. The fragments were purified using Qiaquick PCR columns (Qiagen), analyzed on an ABI 3130xL genetic analyzer (Applied Biosystems) with peak positions identified by using a set of X-rhodamine (ROX)-labeled MapMarker1000 molecular weight standards (BioVentures). The raw capillary electrophoresis data was processed using Attagraph software (Attagene).
As for `O=C(NO)C1(NS(=O)(=O)c2ccc(Oc3ccc(F)cc3)cc2)CCOCC1`, the result was inactive. On to `COc1cc(C(C)C)c2c(c1)S(=O)(=O)N(COc1cc(=O)n3cccc(OCCN4CCCCC4)c3n1)C2=O`, for which the AC50 is 2.75 µM (active). The same measure, in the same setting: then `Cc1ncc([C@@H](CCCCCCc2ccc3c(n2)NCCC3)CC(=O)O)cn1`, with 100 µM (active). For the compound `CCCCCCCCCCCCCCCCOS(=O)(=O)O`, the AC50 was 16.9 µM (active). Consider `OCC(CO)(CO)CO`, for which the compound was classed as inactive. On the same count and under the same terms, the result for `O=C(N[C@H](CO)[C@H](O)c1ccc([N+](=O)[O-])cc1)C(Cl)Cl` reads “inactive”. The same measure, in the same setting: then `O=C(O)CO`, with “inactive”. On the same count and under the same terms, then `COc1cc2c(c(OC)c1OC)-c1ccc(OC)c(=O)cc1[C@@H](NC(C)=O)CC2`, with “inactive”.

`C[C@@H](Oc1ccc(CNC(=O)c2cccnc2Oc2ccc3c(c2)OCO3)c(F)c1)C(=O)O`: the concentration at half-maximal activity (AC50) was 24.3 µM (active). On to `COS(C)(=O)=O`, for which the outcome was inactive. The same measure, in the same setting: the result for `NC(=O)NN=Cc1ccc([N+](=O)[O-])o1` reads “inactive”; that for `OCCC(F)(F)C(F)(F)C(F)(F)C(F)(F)F`, “inactive”; that for `FC(F)(F)COC(OCC(F)(F)F)OCC(F)(F)F`, “inactive”. For the compound `OC(O)(C(F)C(O)(O)C(F)(F)F)C(F)(F)F`, the AC50 was 150 µM (active) and 94.2 µM (active). For `CCCCCCCC1CCC(=O)O1` (stereo not given), the compound was called inactive. With `Cc1nc(-c2ccccn2)ncc1C(=O)Nn1cc(C)c2cc(F)ccc21`, the AC50 is 7.87 µM (active). Regarding `NC(=O)N1c2ccccc2C=Cc2ccccc21`, the call was inactive. On to `OCc1c[nH]c2ccccc12`, for which the AC50 is 7.94 µM (active) [middle of 5 runs].

With `CC(C)C(=O)Nc1ccc([N+](=O)[O-])c(C(F)(F)F)c1`, the AC50 was 49 µM (active).

As for `CCCOc1ccc(S(=O)(=O)N2CCN(CC)CC2)cc1-c1nc2c(CC)n(Cc3ccccn3)nc2c(=O)[nH]1`, the AC50 is 7.76 µM (active).

For the compound `CCn1nc(C)c2c1C(=O)NCC(c1ccc(O)cc1)=N2`, the AC50 is 8.02 µM (active). Regarding `C[Si](C)(C)C(F)(F)C(F)(F)C(F)(F)F`, the compound was called inactive.

As for `CCCCCCCCCCCCCCO`, the outcome was inactive.

Turning to `CCN(CC)C(=S)SSC(=S)N(CC)CC`, the call was inactive. Turning to `O=C(O)c1ccc2c(c1)nc(C(=O)NC1CCN(C3CC3)CC1)n2Cc1cc(-c2ccc(Cl)s2)on1`, the AC50 was 1.03 µM (active). Consider `O=C(Cl)C(F)(F)C(F)(F)C(F)(F)C(=O)Cl`, for which the result was inactive. Still for that read-out and setting: then `S=P(N1CC1)(N1CC1)N1CC1`, with “inactive”. In the case of `NCC(F)(F)C(F)(F)C(F)(F)C(F)(F)F`, the compound was called inactive. On the same count and under the same terms, the result for `O=c1[nH]cnc2c1ncn2[C@H]1CC[C@@H](CO)O1` reads “inactive”. For the compound `CC(C)CCCCCCOC(=O)C1CCCCC1C(=O)OCCCCCCC(C)C` (stereo not given), the result was inactive.

For `O=C(O)[C@H](O)[C@@H](O)C(=O)O`, the call was inactive. Same read-out and setting: then `FC(F)=C(F)C(F)(F)C(F)(F)C(F)(F)C(F)(F)C(F)(F)C(F)(F)F`, with “inactive”; and `OCCOCCOCCO`, with “inactive”; and `O=S(=O)(O)CCC(F)(F)C(F)(F)C(F)(F)C(F)(F)C(F)(F)C(F)(F)F`, with “inactive”. Take `Cn1c(=O)c2[nH]cnc2n(C)c1=O`: the compound was classed as inactive. The same measure, in the same setting: the result for `CC(C)c1nnc2ccc(-c3ocnc3-c3cc(F)ccc3F)cn12` reads “inactive”; that for `CCCCOC(=O)c1ccccc1`, “inactive”; that for `CCCCN1C(=O)[C@@H]([C@H](O)C2CCCCC2)NC(=O)C12CCN(Cc1ccc(Oc3ccc(C(=O)O)cc3)cc1)CC2`, “inactive”.

For `Cc1cccc(O)c1C`, the compound was classed as inactive.

`FC(F)(F)C(F)(F)C(F)(F)C(F)(F)C(F)(F)C(F)(F)I`: the AC50 is 88 µM (active) and 106 µM (active).
